# Measurements reported in the supplement of paper PMC3342239.
# Counter-ions that a name gives are not always drawn.
# Test system: Saccharomyces cerevisiae
# Experiment: fraction of cells in G1 phase (DNA content, flow cytometry); higher = more cells with unreplicated DNA (G1 delay)
# Details: temperature: 30 C; YPD; BY4741 PDR5+ SNQ2+; drug added to: actively dividing cells; 4.33 h
# Procedure: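 S. cerevisiae cultures in YPD at 30°C were treated with each drug of the Enzo FDA-approved library at 20 µg/ml (final µM given per drug). Cells were fixed after 6–7 h (S1) or 6 h (S2), or after 4.33 h for BY4741 (S3), then stained with SYTOX Green. %G1 is the Dean-Jett-Fox G1 peak area divided by the G1+G2/M peak areas, written as a fraction and averaged over at least two independent experiments. DMSO reference: mean ~0.49; >0.60 is called High G1 and <0.3876 Low G1. Scale: lower means mitotic delay.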
row,Compound,fraction of cells in G1 phase
1,C[C@@H]1CC[C@H]2[C@@H](C)C(=O)O[C@@H]3O[C@@]4(C)CC[C@@H]1[C@]32OO4 [Artemisinin] (70.8367 µM),0.5
2,C[C@]12CC[C@H](O)CC1=CC[C@@H]1[C@@H]2CC[C@]2(C)C(=O)CC[C@@H]12 [Dehydroepiandrosterone] (69.34 µM),0.501
3,CC1C=CC=CCCC=CC=CC=CC=CC(OC2OC(C)C(O)C(N)C2O)CC2OC(O)(CC(O)C(O)CCC(O)CC(O)CC(O)CC(=O)OC(C)C(C)C1O)CC(O)C2C(=O)O (stereo not given) [Nystatin] (21.5955 µM),0.549

# Same assay, conditions: temperature: 30 C; YPD; JTY2953 pdr5 snq2 (sensitized); drug added to: actively dividing cells; 6 h
row,Compound,fraction of cells in G1 phase
1,C[C@@H]1CC[C@H]2[C@@H](C)C(=O)O[C@@H]3O[C@@]4(C)CC[C@@H]1[C@]32OO4 [Artemisinin] (70.8367 µM),0.691
2,C[C@]12CC[C@H](O)CC1=CC[C@@H]1[C@@H]2CC[C@]2(C)C(=O)CC[C@@H]12 [Dehydroepiandrosterone] (69.34 µM),0.719
3,CC1C=CC=CCCC=CC=CC=CC=CC(OC2OC(C)C(O)C(N)C2O)CC2OC(O)(CC(O)C(O)CCC(O)CC(O)CC(O)CC(=O)OC(C)C(C)C1O)CC(O)C2C(=O)O (stereo not given) [Nystatin] (21.5955 µM),0.699
4,O=c1[nH]c2ccccc2n1C1CCN(CCCC(c2ccc(F)cc2)c2ccc(F)cc2)CC1 [Pimozide] (43.3313 µM),0.344

# Same assay, conditions: temperature: 30 C; YPD; JTY2953 pdr5 snq2 (sensitized); drug added to: cultures diluted from stationary phase; 6-7 h
row,Compound,fraction of cells in G1 phase
1,CN1C[C@@H](NS(=O)(=O)N(C)C)C[C@@H]2c3cccc4c3c(cn4C)C[C@H]21 [Mesulergine HCl] (55.1728 µM),0.547
2,CCCN1C[C@H](CSC)C[C@@H]2c3cccc4[nH]cc(c34)C[C@H]21 [Pergolide mesylate] (63.5937 µM),0.489
3,C=CCN1CC[C@]23c4c5ccc(O)c4O[C@H]2C(=O)CC[C@@]3(O)[C@H]1C5 [Naloxone HCl] (61.0904 µM),0.488
4,C=C1C[C@@H]2[C@H](CC[C@]3(C)C(=O)CC[C@@H]23)[C@@]2(C)C=CC(=O)C=C12 [Exemestane] (67.4764 µM),0.567
5,C[C@@H]1CC[C@H]2[C@@H](C)C(=O)O[C@@H]3O[C@@]4(C)CC[C@@H]1[C@]32OO4 [Artemisinin] (70.8367 µM),0.613
6,COc1cccc(C2(O)CCCCC2CN(C)C)c1 (stereo not given) [Tramadol HCl] (75.935 µM),0.492
7,N[C@@H]1C[C@H]1c1ccccc1.N[C@H]1C[C@@H]1c1ccccc1 [Tranylcypromine] (150.156 µM),0.531
8,CC(=O)O[C@H]1C[C@@H]2CC[C@@H]3[C@H](CCC4(C)[C@H]3C[C@H]([N+]3(C)CCCCC3)[C@@H]4OC(C)=O)C2(C)C[C@@H]1[N+]1(C)CCCCC1 (stereo not given in full) [Pancuronium Br] (34.9114 µM),0.487
9,CCN(C)C(=O)Oc1cccc([C@H](C)N(C)C)c1 [Rivastigmine] (79.8902 µM),0.504
10,O=P1(NCCCl)OCCCN1CCCl (stereo not given) [Ifosfamide] (76.6021 µM),0.489
11,COc1ccc(CCN2CCC(Nc3nc4ccccc4n3Cc3ccc(F)cc3)CC2)cc1 [Astemizole] (43.6125 µM),0.501
12,O=P1(N(CCCl)CCCl)NCCCO1 (stereo not given) [Cyclophosphamide monohydrate] (76.6021 µM),0.501
13,C=CCN1CC[C@]23CCCC[C@H]2[C@H]1Cc1ccc(O)cc13 [Levallorphan tartrate] (70.5673 µM),0.476
14,C[C@]12CC[C@H](O)CC1=CC[C@@H]1[C@@H]2CC[C@]2(C)C(=O)CC[C@@H]12 [Dehydroepiandrosterone] (69.34 µM),0.633
15,N[C@@H](Cc1ccc(N(CCCl)CCCl)cc1)C(=O)O [Melphalan] (65.5294 µM),0.45
16,Oc1ccc2c3c1O[C@H]1c4[nH]c5ccccc5c4C[C@@]4(O)[C@@H](C2)N(CC2CC2)CC[C@]314 [Naltrindole HCl] (48.2499 µM),0.504
17,CCCC[N+]1(C)[C@@H]2C[C@@H](OC(=O)[C@H](CO)c3ccccc3)C[C@H]1[C@@H]1O[C@@H]12 (stereo not given in full) [Scopolamine n-butylbromide] (55.482 µM),0.488

row,Compound,fraction of cells in G1 phase
1,CN(C)[C@@H]1C(=O)C(C(N)=O)=C(O)[C@@]2(O)C(=O)C3=C(O)c4c(O)cccc4[C@@](C)(O)[C@H]3C[C@@H]12 [Tetracycline] (44.9999 µM),0.471
2,CC[C@@H](C(N)=O)N1CCCC1=O [Levetiracetam] (117.5 µM),0.529
3,C[C@@H]1CN([C@H]2CC[C@](C#N)(c3ccc(F)cc3)CC2)CC[C@]1(C(=O)O)c1ccccc1 [Levocabastine HCl] (47.5588 µM),0.468
4,CC(C)c1cccc(C(C)C)c1O [Propofol] (112.185 µM),0.511
5,O=C(CCCN1CCC2(CC1)C(=O)NCN2c1ccccc1)c1ccc(F)cc1 [Spiperone] (50.5713 µM),0.484
6,CC1C=CC=CCCC=CC=CC=CC=CC(OC2OC(C)C(O)C(N)C2O)CC2OC(O)(CC(O)C(O)CCC(O)CC(O)CC(O)CC(=O)OC(C)C(C)C1O)CC(O)C2C(=O)O (stereo not given) [Nystatin] (21.5955 µM),0.665
7,NCC1(CC(=O)O)CCCCC1 [Gabapentin] (116.794 µM),0.543
8,O=C([O-])Cc1ccccc1.[Na+] [Sodium phenylacetate] (126.475 µM),0.487
9,CC(C)[C@@]1(NC(=O)[C@@H]2C[C@@H]3c4cccc5[nH]cc(c45)C[C@H]3N(C)C2)O[C@@]2(O)[C@@H]3CCCN3C(=O)[C@H](Cc3ccccc3)N2C1=O [Dihydroergocristine mesylate] (32.6932 µM),0.465
10,CC(C)(C)NCC(O)c1cc(Cl)c(N)c(Cl)c1 (stereo not given) [Clenbuterol] (72.1511 µM),0.498
11,CN1[C@@H]2C[C@@H](OC(=O)[C@H](CO)c3ccccc3)C[C@H]1[C@@H]1O[C@@H]12 [Scopolamine HBr] (65.928 µM),0.464
12,O=C1CCCN1CC#CCN1CCCC1 [Oxotremorine sesquifumarate] (96.9509 µM),0.542
13,Oc1ccc2c3c1O[C@H]1c4oc5ccccc5c4C[C@@]4(O)[C@@H](C2)N(CC2CC2)CC[C@]314 [Naltriben methanesulfonate hydrate] (39.093 µM),0.45
14,CC(C)(C)NCC(O)c1ccccc1Cl (stereo not given) [Tulobuterol] (87.8208 µM),0.493
15,O=c1[nH]c2ccccc2n1C1CCN(CCCC(c2ccc(F)cc2)c2ccc(F)cc2)CC1 [Pimozide] (43.3313 µM),0.85
16,COc1ccc(C(CN(C)C)C2(O)CCCCC2)cc1 (stereo not given) [Venlafaxine HCl] (72.0954 µM),0.453
